Sampled rows, rich in hits. Any-hit rate of the full collection: about 3.2%.
ERa SRC1 pot: enhances coactivator binding to human estrogen receptor alpha; P03372; TR-FRET ERalpha-LBD/SRC-Cy5 coactivator binding, 2 h; 100 = basal binding, no effect; coactivator binding (% of control), % at 25.6 µM; 86,000 tested, 1.3% active; AID 639; in the data active means activity above about 200%;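 further: binding measured in presence of low estradiol as agonist stimulus; 0% = peptide alone without receptor and 100% = receptor with peptide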
Target sequence (P03372 whole entry, looked up, the tested form may be a part): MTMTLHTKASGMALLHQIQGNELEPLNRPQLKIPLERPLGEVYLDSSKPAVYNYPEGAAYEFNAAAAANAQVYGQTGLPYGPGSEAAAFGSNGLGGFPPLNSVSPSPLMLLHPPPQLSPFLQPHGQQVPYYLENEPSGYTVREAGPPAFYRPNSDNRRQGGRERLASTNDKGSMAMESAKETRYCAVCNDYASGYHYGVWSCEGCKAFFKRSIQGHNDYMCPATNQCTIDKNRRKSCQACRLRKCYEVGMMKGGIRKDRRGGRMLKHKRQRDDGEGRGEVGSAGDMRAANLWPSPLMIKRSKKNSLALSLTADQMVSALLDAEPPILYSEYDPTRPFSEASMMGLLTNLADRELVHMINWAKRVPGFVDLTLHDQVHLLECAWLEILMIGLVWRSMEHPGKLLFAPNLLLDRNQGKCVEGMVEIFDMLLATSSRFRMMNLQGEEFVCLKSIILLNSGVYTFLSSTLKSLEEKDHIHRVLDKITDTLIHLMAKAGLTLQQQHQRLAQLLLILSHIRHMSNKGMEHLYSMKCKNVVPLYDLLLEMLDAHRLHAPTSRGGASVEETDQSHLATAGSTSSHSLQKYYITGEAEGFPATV
ERb coact inh: ER-beta (human) coactivator binding inhibition | Q92731 | 86,000 tested, 1.3% active | TR-FRET ER-beta LBD / SRC1-Cy5 peptide binding; receptor agonist-loaded with 1 µM estradiol | AID 633 | inhibition, % at 25.6 µM;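 active means compounds whose percent inhibition of the receptor-coactivator binding signal exceeds about 50% in the single-dose screen, limit read from the data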;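 further: 0% = receptor plus peptide wells without compound and 100% = peptide-only wells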
ERa SRC1 inh: blocks coactivator binding to human estrogen receptor alpha. 86,000 tested, 1.7% active. inhibition, % at 25.6 µM. P03372. TR-FRET ER-alpha LBD / SRC-1 peptide, estradiol-bound; in the data active means inhibition above about 50%;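 further: 0% = receptor plus peptide control and 100% = peptide only without receptor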
FAK blocker: inhibitors of human focal adhesion kinase | AID 727 | biochemical FAK kinase activity assay | inhibition, %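 (tested at 7 µM)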 | 97,000 tested, 0.84% active | Q05397; in the data active means inhibition above about 19%;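 further: 0% = DMSO and 100% = reference compound high control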
* = called active by the depositor; [ ] = dose if it differs, or a comment.

`Cc1cccc(NC(=O)c2sc3nc(-c4ccccc4)cn3c2C)n1` gave ERa SRC1 pot 143.7, ERb coact inh -13.7, ERa SRC1 inh -28.6 and FAK blocker -2.2.
COc1ccc(C(=O)Oc2ccc(=O)n(-c3ccccc3)n2)cc1 was read as FAK blocker -4.6.
For Cc1ccc(Nc2cc(=O)oc3ccccc23)c(C)c1 the results were FAK blocker -1.5.
For Cc1ccc2nc(-c3cccc(N)c3)oc2c1 the results were ERa SRC1 pot 88.1, ERb coact inh -0.9, ERa SRC1 inh -0.1 and FAK blocker 2.4.
Screening Cc1nc(SCC(=O)c2ccccc2)c(C#N)c(-c2ccco2)c1C(=O)NCc1ccco1 returned ERa SRC1 pot 235.7*, ERb coact inh 18.7 and ERa SRC1 inh 18.1.
For O=C(CN1C(=O)C2C3C=CC(C3)C2C1=O)N1CC=C(c2ccccc2)CC1 (configuration not stated) the results were ERa SRC1 pot 131.8, ERb coact inh -16.1, ERa SRC1 inh 14.1 and FAK blocker 6.4.
COc1ccccc1NC(=O)C1=C(C)NC(SCC(=O)c2ccc(C)cc2)=C(C#N)C1c1ccco1 (configuration not stated) was read as ERa SRC1 pot 202.7*, ERb coact inh -1.8, ERa SRC1 inh -4.0 and FAK blocker -3.5.
Screening N#Cc1c(N2CCCCC2)nc(N)c2c(N)nc3c(c12)CC(c1ccccc1)O3 (configuration not stated) returned ERa SRC1 pot 216.9*[fluorescence artefact?], ERb coact inh 29.1, ERa SRC1 inh 22.6 and FAK blocker -6.6.
COc1ccc2cc3cc(C(=O)NCc4ccco4)oc3nc2c1 was read as ERa SRC1 pot 106.9, ERb coact inh 27.3, ERa SRC1 inh 24.2 and FAK blocker -2.6.
For CSc1nnc(Cc2sc(-c3ccccc3)nc2-c2ccccc2)o1 the results were ERa SRC1 pot 98.2, ERb coact inh -5.3, ERa SRC1 inh 5.8 and FAK blocker 2.0.
For O=C1c2ccccc2C(=O)N1CCn1nc(Cl)nc1Cl the results were ERa SRC1 pot 117.5, ERb coact inh 58.5*[fluorescence artefact?] and ERa SRC1 inh -13.1.
Screening CN(C)c1ccc(-c2nnc(-c3ccc(S(=O)(=O)C(F)F)cc3)o2)cc1 returned ERa SRC1 pot 241.1*, ERb coact inh 23.7, ERa SRC1 inh 54.6*[fluorescence artefact?] and FAK blocker 3.3.
For CCn1cc(-c2cc(C(F)(F)F)n3nc(C(=O)O)cc3n2)c(C)n1 the results were ERa SRC1 pot 23.0, ERb coact inh 75.4*[fluorescence artefact?], ERa SRC1 inh 64.1*[fluorescence artefact?] and FAK blocker -7.4.
`COc1ccc(C)c2sc(NC(=O)C3=COCCO3)nc12` gave ERa SRC1 pot 103.6, ERb coact inh -3.9, ERa SRC1 inh 92.8*[fluorescence artefact?] and FAK blocker 4.4.
Screening Cc1cccc(C(OC(=O)c2ccco2)C(=O)NCc2ccccc2)n1 (configuration not stated) returned ERa SRC1 pot 52.8, ERb coact inh 73.9*[fluorescence artefact?], ERa SRC1 inh 68.0*[fluorescence artefact?] and FAK blocker -4.7.
For Cc1cc(NC(=O)C23CCC(C)(c4nc5cc(Cl)c(Cl)cc5nc42)C3(C)C)no1 (configuration not stated) the results were ERa SRC1 pot 126.2, ERb coact inh -0.8, ERa SRC1 inh -3.1 and FAK blocker 1.0.
Screening Cn1c(=O)c2c(nc(NCCc3ccccc3)n2CC(=O)NCCc2ccccc2)n(C)c1=O returned ERa SRC1 pot 229.1*[fluorescence artefact?], ERb coact inh 33.5, ERa SRC1 inh 17.3 and FAK blocker 2.1.
CC(C)c1ccc2c(c1)C(c1ccc(N3CCOCC3)cc1)=NNC(c1cccs1)=N2 was read as FAK blocker -1.9.
Fc1ccc(NCc2cccnc2)cc1F was read as ERa SRC1 pot 119.5, ERb coact inh -2.1, ERa SRC1 inh 62.5* and FAK blocker 0.9.
CCC(=O)Nc1nnc(SCC(=O)N2c3ccccc3CC2C)s1 (configuration not stated) was read as ERa SRC1 pot 122.2, ERb coact inh -4.6, ERa SRC1 inh -4.6 and FAK blocker -0.9.
Screening CCOC(=O)C1=C(O)/C(=C/c2cn(CC(=O)NCC3CCCO3)c3ccccc23)SC1=Nc1ccc(C)cc1 (configuration not stated) returned ERa SRC1 pot 55.6, ERb coact inh 45.2, ERa SRC1 inh 78.2* and FAK blocker 6.8.

Compound activity from PubChem BioAssay.
